Results on 59 compounds are retold here after PubChem BioAssay AID489025 (Southern Research Specialized Biocontainment Screening …, 2010).

Molecules are shown by their SMILES. The whole screen tested about 2,300 compounds, of which about 790 (34%) were called active. The list shows a part of the results. Results with a measured potency or affinity are listed apart. Unmarked numbers belong to inactive results. The rule behind the calls is not given here.

The assay in a line: THP-1 cell cytotoxicity, dose response, cytotoxicity control for non-replicating M. tuberculosis project (AID 489025). As to conditions: THP-1 cell viability; series mostly up to 40 µM; viability: at the top concentration.
What is called viability is a read-out of living cells in per cent, often relative to untreated cells. Take `c1ccc2[nH]c(NC3=NCCC3)nc2c1`: the “viability” value is 102%.

`Cc1cc2n(n1)SC(Nc1ccccc1)N2` (centres undefined): the “viability” value is 99.7%.

Take `O=C(COC(=O)c1cc(Br)ccc1Cl)NC1CCCC1`: the “viability” value was 124%.

Regarding `COC(=O)COc1ccc2c(-c3cccc([N+](=O)[O-])c3)cc(=O)oc2c1`, the “viability” value was 104%.

Turning to `O=C(CN1CCC(NC(=O)c2cccc(F)c2)CC1)Nc1ccc(Br)cc1`, the “viability” value is 99.6%.

For `NC(=O)C1(N2CCCCC2)CCN(C2CC(=O)N(CCc3ccccc3)C2=O)CC1` (centres undefined), the “viability” value was 99.9%.

With `c1ccc(OCc2nn3c(-c4ccccn4)nnc3s2)cc1`, the “viability” value is 107%.

Take `c1ccc(OCc2nnc3sc(-c4cccs4)nn23)cc1`: the “viability” value was 105%.

For the compound `CCOC(=O)Cn1cc(C#N)c2cccc(CC)c21`, the “viability” value is 89.5%.

Take `Cc1occc1C(=O)N/N=C/C(Br)=C\c1ccccc1`: the “viability” value is 82.6%.

As for `O=C(O)c1ccccc1-c1ccccc1C(=O)Nc1nc2ccccc2s1`, the “viability” value is 95.6%.

As to `Cc1oc(=O)c(NC(=O)c2ccccc2)cc1C(=O)c1ccccc1`, the “viability” value is 73.8%.

Take `O=C(COC(=O)c1ccc(O)cc1O)c1ccc2c(c1)OCO2`: the “viability” value was 105%.

In the case of `O=C(COC(=O)c1cc(Br)ccc1O)Nc1ccc2c(c1)OCO2`, the “viability” value is 112%.

For `COc1ccc(OC(=O)c2cc3ccccc3o2)cc1`, the “viability” value is 108%.

Regarding `CCCC(O)(CCC)C(=O)NNc1ccc(C)cc1`, the “viability” value was 106%.

As for `O=c1[nH][nH]c(-c2ccccc2O)c1C(C[N+](=O)[O-])c1cccc(Cl)c1` (centres undefined), the “viability” value is 115%.

For the compound `CC(C)[C@H]1CN=C2N(C[C@H](C)NC(=O)CCC3CCCCC3)[C@H](Cc3ccc(O)cc3)CN21`, the “viability” value was 81.4%.

Consider `CCCC(=O)N1CCC(Cc2ccccc2)CC1`, for which the “viability” value was 100%.

Take `O=C(CN1CCC(Cc2ccccc2)CC1)NC(=O)NC1CCCCC1`: the “viability” value was 96.4%.

Take `C[C@@H]1CN=C2N(CCNC(=O)CCC3CCCCC3)[C@H](Cc3ccc(O)cc3)CN21`: the “viability” value is 82.8%.

As for `O=C(c1ccccc1)C1CN(Cc2ccccc2)CCC1(O)c1ccccc1` (centres undefined), the “viability” value is 110%.

As for `CC(C)CNc1nc(=S)nc(N(C)C)[nH]1`, the “viability” value is 101%.

As for `O=C(COc1ccc(Br)cc1)Nc1ccc([N+](=O)[O-])cn1`, the “viability” value is 105%.

Turning to `COc1ccc(Cc2nnc(-c3ccccc3)o2)cc1`, the “viability” value is 101%.

As for `O=C(Nc1nccs1)c1sc2ccccc2c1Cl`, the “viability” value was 77.2%.

For `CCn1nnc(NC(=O)c2sc3ccccc3c2Cl)n1`, the “viability” value was 119%.

Consider `NC1CCN(c2c(F)cc3c(=O)c(C(=O)O)cn(C4CC4)c3c2Cl)C1` (centres undefined), for which the “viability” value was 120%.

For `Cc1ccc(NC(=O)COC(=O)C(NS(=O)(=O)c2ccc(Cl)cc2)C(C)O)cc1C` (centres undefined), the “viability” value was 96.9%.

For the compound `CCOCCOC(=O)c1ccc(NC(=O)C2COc3ccccc3O2)cc1` (centres undefined), the “viability” value is 102%.

For the compound `CCc1ccccc1NC(=O)C1COc2ccccc2O1` (centres undefined), the “viability” value is 93.5%.

`CCOC(=O)c1cc2cc3ccccc3cc2oc1=O`: the “viability” value was 94.6%.

For `Cc1ccc2nc(CCc3nc4ccc(C)cc4[nH]3)[nH]c2c1`, the “viability” value is 81.3%.

For the compound `O=C(COC(=O)CC1CCCC1)Nc1ccc(Cl)cn1`, the “viability” value is 118%.

For the compound `CC(=O)c1ccc(OC(=O)c2ccc(-n3nc(C)cc3C)cc2)cc1`, the “viability” value is 113%.

As to `CCOc1ccc(OCC(=O)Nc2ccc(OC)cc2)cc1`, the “viability” value is 105%.

In the case of `CCOC(=O)c1nn(-c2ccccc2)c2nc(Nc3ccccc3)cc(=O)n12`, the “viability” value is 108%.

For the compound `Cc1cc(C)n(-c2ccc(C(=O)Oc3ccc4c(c3)OCO4)cc2)n1`, the “viability” value was 108%.

Take `O=C(OCc1c(Cl)cccc1Cl)c1ccccn1`: the “viability” value was 112%.

`CCCN1C(=O)S/C(=C\c2ccc(N3CCOCC3)o2)C1=O`: the “viability” value was 73.1%.

On to `C/C(=N\Nc1ccc(Cl)cc1)c1c(O)cc(C)oc1=O`, for which the “viability” value is 109%.

Turning to `COc1ccc2oc(=O)c(/C(C)=N/NC(=O)c3ccncc3)cc2c1`, the “viability” value was 88%.

For `COc1cccc(C(=O)C2CCCN(CC3=Cc4cc(OC)ccc4OC3)C2)c1` (centres undefined), the “viability” value was 79.1%.

As to `CCn1cc(C(=O)NC(C)C23CC4CC(CC(C4)C2)C3)cn1` (centres undefined), the “viability” value is 102%.

For the compound `O=C(c1ccc(Cl)cc1)c1nnc(-c2ccncc2)o1`, the “viability” value was 101%.

On to `O=C(CCc1ccccc1F)N1CCN(c2ccccc2)CC1`, for which the “viability” value is 101%.

For `Cc1ccc(S(=O)(=O)N2CCC(C(=O)OCc3ccccc3)CC2)cc1C`, the “viability” value was 112%.

Regarding `O=C(OCC(=O)N1CCN(c2ccccc2)CC1)c1ccc(Cl)cc1[N+](=O)[O-]`, the “viability” value is 97.4%.

On to `O=C(OCC(=O)N1CCN(c2ccccc2)CC1)c1ccc2ccccc2n1`, for which the “viability” value is 97.3%.

On to `CC(NC(=O)COc1ccccc1F)C1CC2CCC1C2` (centres undefined), for which the “viability” value is 80.8%.

For `O=C(NCCc1ccccc1)c1nc(-c2cccs2)no1`, the “viability” value was 110%.

With `Cc1ccc(CNCc2cc(Cl)ccc2O)cc1`, the “viability” value was 92.3%.

On to `CCOC(=O)Nc1cccc(OCC(=O)Nc2ccccc2OC)c1`, for which the “viability” value is 96.1%.

As to `COc1ccc(NC(=O)COc2ccccc2)cc1Cl`, the “viability” value was 76.1%.

Take `CC(Cc1ccccc1Sc1ccccc1)N(C)C` (centres undefined): the “viability” value is 82.6%.

On to `CCOc1ccccc1NC(=O)COn1nnc2ccc(Cl)cc21`, for which the “viability” value was 81.6%.

`CCOc1cccc2cc(C(=O)Nc3nccs3)c(=O)oc12`: the “viability” value is 117%.

`OC(C#CCN1CCOCC1)c1cccs1` (centres undefined): the “viability” value is 119%.

`Cc1[nH]nc2c1C(c1ccc(OC(=O)c3ccco3)cc1)C(C#N)=C(N)O2` (centres undefined): the “viability” value is 88.6%.
